MPTP inh – permeability transition pore inhibition; isolated mouse mitochondria, Ca2+ swelling absorbance, 30 min; inhibition, % at 10 µM; 360,000 compounds, 1.4% hits;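 active = inhibition of 50% or more, scaled per plate between neutral and stimulator controls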;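 also: 0% = DMSO wells given calcium and 100% = 1 mM EGTA wells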
GRIN3A LBD mod – modulates the human NR3A ligand-binding domain. 340,000 compounds, 2.5% hits. NR3A LBD differential scanning fluorimetry, Tm shift; 0% = protein alone, 100% = glycine-bound protein. Tm shift relative to glycine control, % at 25 µM. AID 1259313;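 active = melting temperature shift of at least 10% of the positive control shift, at one fixed dose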
p-CIP stab down – lowers stability of the mouse p/CIP coactivator protein; Q05BA5; F442A p/CIP-EGFP cells, EGFP fluorescence, 16 h; decrease of EGFP signal, % at 10 µM; 290,000 compounds, 0.01% hits; AID 1984;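 active = EGFP signal decrease of at least 30% at 10 µM or well 3 SD below plate mean, unless failing retest; inactive = the rest, including hits failing retest or dose response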
Target sequence (Q05BA5 1-1403): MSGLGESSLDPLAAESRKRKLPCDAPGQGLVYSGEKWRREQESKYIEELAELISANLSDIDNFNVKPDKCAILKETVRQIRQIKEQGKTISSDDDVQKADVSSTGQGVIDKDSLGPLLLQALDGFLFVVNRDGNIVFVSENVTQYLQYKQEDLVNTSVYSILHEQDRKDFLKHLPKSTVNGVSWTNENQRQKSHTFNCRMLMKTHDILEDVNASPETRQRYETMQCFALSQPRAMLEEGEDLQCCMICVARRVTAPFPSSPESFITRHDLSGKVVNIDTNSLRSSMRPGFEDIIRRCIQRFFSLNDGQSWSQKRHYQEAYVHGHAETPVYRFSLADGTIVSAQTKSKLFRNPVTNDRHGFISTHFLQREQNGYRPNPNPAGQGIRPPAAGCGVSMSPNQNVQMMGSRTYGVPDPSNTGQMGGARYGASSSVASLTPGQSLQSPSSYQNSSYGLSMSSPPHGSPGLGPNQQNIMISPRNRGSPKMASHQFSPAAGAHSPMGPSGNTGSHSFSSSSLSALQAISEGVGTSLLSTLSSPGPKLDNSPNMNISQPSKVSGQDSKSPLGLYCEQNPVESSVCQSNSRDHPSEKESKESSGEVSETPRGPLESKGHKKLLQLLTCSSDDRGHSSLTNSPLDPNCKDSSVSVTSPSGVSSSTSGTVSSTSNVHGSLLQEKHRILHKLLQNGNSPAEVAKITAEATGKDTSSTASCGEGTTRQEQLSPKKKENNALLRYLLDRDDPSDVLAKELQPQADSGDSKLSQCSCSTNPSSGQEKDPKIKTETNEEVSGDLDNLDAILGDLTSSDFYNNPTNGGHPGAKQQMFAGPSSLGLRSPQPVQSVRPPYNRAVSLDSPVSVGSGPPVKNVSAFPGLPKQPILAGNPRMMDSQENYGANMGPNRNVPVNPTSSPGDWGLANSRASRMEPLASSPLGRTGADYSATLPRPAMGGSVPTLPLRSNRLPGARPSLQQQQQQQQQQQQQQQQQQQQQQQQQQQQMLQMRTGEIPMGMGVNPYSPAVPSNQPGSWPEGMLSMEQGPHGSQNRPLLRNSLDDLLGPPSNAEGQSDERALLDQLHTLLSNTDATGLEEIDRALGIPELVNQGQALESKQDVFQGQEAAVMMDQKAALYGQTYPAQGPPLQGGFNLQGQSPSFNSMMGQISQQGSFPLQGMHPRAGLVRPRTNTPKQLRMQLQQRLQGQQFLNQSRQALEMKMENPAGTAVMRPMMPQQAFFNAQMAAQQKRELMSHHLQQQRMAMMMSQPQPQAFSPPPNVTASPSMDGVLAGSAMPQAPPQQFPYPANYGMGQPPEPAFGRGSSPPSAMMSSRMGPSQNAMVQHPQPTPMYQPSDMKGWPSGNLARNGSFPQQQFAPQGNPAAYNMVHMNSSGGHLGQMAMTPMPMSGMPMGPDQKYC
MIN6 prolif – inducers of beta-cell replication in MIN6 cells; proliferation, % at 10 µM; 330,000 compounds, 0.29% hits; AID 2380; MIN6 cells proliferation, ATPlite luminescence, 48 h; cells starved in 0.2% serum; 100% = growth in 10% serum;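 active = compounds whose signal lies at least 3.5 SD above the mean of all wells on their plate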;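 also: 0% = DMSO-treated cells in low-serum medium and 100% = 10% serum control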
FAS-TE inh – blocks the thioesterase domain of human fatty acid synthase; P49327; recombinant FAS-TE, OMFH fluorogenic substrate, fluorescence endpoint; inhibition, % at 15 µM; 360,000 compounds, 0.67% hits; AID 602261;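 active = compounds whose normalised, plate-corrected inhibition of enzyme fluorescence in the single-dose primary screen is 50% or more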;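 also: 0% = DMSO with enzyme and 100% = substrate without enzyme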
FAS-TE inh conf – FAS thioesterase (human) inhibition, confirmation; shares compounds with FAS-TE inh; recombinant FAS-TE, OMFH fluorogenic substrate, fluorescence; inhibition, % at 15 µM; 2,300 compounds, 45% hits; AID 624325;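 active = compounds inhibiting the enzyme by at least 50% at 15 µM in any one of the replicates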;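 also: 0% = enzyme with DMSO only and 100% = wells lacking enzyme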
* marks the source's active call; other numbers are inactive results; . = not tested or not shown. In the library only some 4.1% were active in any assay of this set; here they are far more common.

SMILES	MPTP inh	GRIN3A LBD mod	p-CIP stab down	MIN6 prolif	FAS-TE inh	FAS-TE inh conf
COC(=O)c1ccc(COc2ccccc2/C=C(\C#N)C(=O)Nc2ccc(C)cc2)cc1	0	-7	-8	-2	8	.
CCCNC(=O)C1(C)CCCN(Cc2csc(-c3ccccc3)n2)C1 (stereo not given)	1	.	.	.	-1	.
N#CCCN(Cc1ccccc1)S(=O)(=O)c1cccs1	0	0	5	-1	-2	.
CCNC(=O)C1CN(S(=O)(=O)c2ccccc2)CCN1S(=O)(=O)c1ccccc1 (stereo not given)	1	-2	-6	-2	-8	.
CCOC(=O)CN1C=C(c2ccc3ccccc3n2)C(C[N+](=O)[O-])c2ccccc21 (stereo not given)	-11	1	-31	-6	-90	.
c1cnc2ccc(-n3ccnc3)cc2c1	-1	.	.	.	-8	.
CCn1cc(C(=O)NCCC2=CCCCC2)c(=O)c2cc(S(=O)(=O)N(C)C)ccc21	-3	2	11	3	80*	82*
Cc1ccc(C(=O)N2CCC3(CC2)Oc2ccc(F)cc2C(=O)C32CC(c3ccccc3)=NO2)s1 (stereo not given)	0	-1	-7	-6	72*	22
CCOC(=O)c1ccccc1NC(=O)Nc1ccc(OC)c(OC)c1	0	0	-14	0	-7	.
COc1ccc(C(=O)OCC(=O)NCCCc2ccccc2)cc1[N+](=O)[O-]	-1	2	11	0	79*	79*
Cc1ccc(NC(=O)c2nc[nH]c2C(=O)NCCN(CCNC(=O)c2[nH]cnc2C(=O)Nc2ccc(C)cc2)CCNC(=O)c2[nH]cnc2C(=O)Nc2ccc(C)cc2)cc1	1	16*	.	-6	54*	18
COc1cc(/C=C2\SC(=O)N(Cc3ccc(Cl)cc3)C2=O)cc([N+](=O)[O-])c1O	7	6	-1	.	72*	38
Cc1cc(N/N=C/c2ccccc2Cl)nc(NCc2ccccc2)n1	8	-2	10	-6	28	.
COc1cc(NC(=O)CC[C@H]2O[C@@H](n3cnc4c(NC(=O)c5ccccc5)ncnc43)[C@H](O)[C@@H]2O)cc(OC)c1OC	-1	.	.	.	-11	.
COc1ccc(OC)c(COC(=O)c2cc([N+](=O)[O-])ccc2N2CCOCC2)c1	1	-3	.	6	54*	51*
O=C1[C@@H]2[C@@H](CN3CN(c4ccccc4)N=C(c4ccccc4)[C@@]23c2ccccc2)C(=O)N1c1ccccc1	-1	0	.	.	57*	15
Cc1ccc(S(=O)(=O)N2CCC[C@H]2C(=O)NC2=NCCS2)cc1	-1	2	.	.	-5	.
CCN(CC)C(=O)C1CCCN(c2ccc([N+](=O)[O-])cc2/C=N/NC(=O)c2cccc(Br)c2)C1 (stereo not given)	2	-5	-20	-1	86*	17
CCCCn1c(=NC(=O)c2ccco2)c(C(=O)OCC)cc2c(=O)n3cccc(C)c3nc21	9	-2	-1	-3	56*	27
COC(=O)c1ccc(NC(=O)c2nc(S(=O)(=O)Cc3cccc(C)c3)ncc2Cl)cc1	-4	-9	-14	-7	55*	29
Cc1cccn2c(=O)c(/C=C(\C#N)C(N)=O)c(N3CCN(Cc4ccc5c(c4)OCO5)CC3)nc12	0	4	0	-5	56*	69*
CC(C)(C)OC(=O)NCCc1nc(NC(=O)OCc2ccccc2)sc1C(=O)O	1	.	.	.	.	.
Cc1cccc(C)c1N1C(=O)c2ccccc2NC(=O)C1C(=O)NCCOc1ccccc1 (stereo not given)	7	.	.	.	.	.
c1ccc2sc(-c3ccncc3)nc2c1	-1	-2	-9	-1	-4	.
O=S(=O)(Nc1cccc2ncccc12)c1cccc(C(F)(F)F)c1	3	-3	.	-2	-8	.
SMILES	MPTP inh	GRIN3A LBD mod	p-CIP stab down	MIN6 prolif	FAS-TE inh	FAS-TE inh conf
Cc1ccc(S(=O)(=O)N2C[C@H]3C(=O)C[C@@H]4C(=O)N(c5ccccc5)C(=O)[C@@H]4[C@@H]3C[C@@H]2c2ccccc2)cc1	-1	.	.	.	75*	39
C/C(=N\NS(=O)(=O)c1ccc([N+](=O)[O-])cc1)c1ccc2c(c1)OCO2	1	2	-2	-2	40	.
Cc1ccc(NC(=O)/C(=C/C=C/c2ccccc2)NC(=O)c2ccccc2)cc1	4	-2	2	-1	63*	22
COc1ccc(S(=O)(=O)N(C)C[C@H]2OCc3cnnn3CCCC(=O)N([C@@H](C)CO)C[C@H]2C)cc1	-2	.	.	.	-8	.
CN1C(=S)SC(N2OC3C(=O)N(c4ccccc4)C(=O)C3C2c2ccc(Cl)cc2)C1(C)C (stereo not given)	-2	0	-3	0	69*	35
Cc1ccccc1CC(=O)Nc1ccc2c(c1)c(=O)n(C)n2-c1cccs1	0	.	.	.	-3	.
O=C(c1ccc2c(c1)OCO2)N1CCC2(CC1)Oc1ccc(F)cc1C(=O)C21CC(c2cccnc2)=NO1 (stereo not given)	1	-5	0	-5	15	.
CCCn1c(=S)[nH]c2cc(C(=O)N3CCN(c4ccc(F)cc4)CC3)ccc2c1=O	0	.	.	.	55*	26
O=C(Cc1ccccc1)Nc1ncnc2c1C(c1ccccc1)c1c(ccc3ccccc13)O2 (stereo not given)	1	-4	.	-6	43	.
CN(C(=O)c1cccc(NC(=O)Cc2ccc(NC(=O)C3CCCN(S(=O)(=O)c4cccc([N+](=O)[O-])c4)C3)cc2)c1)C1CCCC1 (stereo not given)	1	10*	.	.	69*	19
CC(C)c1ccc(NC(=O)C2Cc3c(-c4cccc(F)c4)ccnc3O2)cc1 (stereo not given)	1	.	.	.	50*	42
O=C(c1cc2c(F)cccc2s1)N1CCCC1	1	-2	-4	-2	-8	.
CCCOc1ccc(/C=C2\SC(=S)N(CC3CCCO3)C2=O)cc1 (stereo not given)	1	5	-5	-1	20	.
CC[C@@]12C(=O)N(c3cccc(Br)c3)C(=O)N1[C@H](c1cccc(C)c1)[C@@H]1C(=O)N(Cc3ccccc3)C(=O)[C@@H]12	1	-10	.	-5	55*	31
N#Cc1ccc(Oc2ccc(-c3nc4ccccc4nc3-c3ccccc3)cc2)cc1C#N	1	-4	-8	0	70*	28
COc1ccccc1[C@@H]1C(c2ccccc2)=NN(c2ccccc2)[C@H]1C(=O)N1CCOC1=O	-3	-5	.	.	55*	21
COC(=O)C[C@H]1CC[C@@H](NS(=O)(=O)c2ccccc2)[C@@H](CO)O1	0	.	.	.	.	.
